Results published in PubChem BioAssay AID602233 (National Center for Advancing Translational Sciences (NCATS), 2012).
Screen size: about 380,000 compounds; about 170 (0.045%) were called active. Calls come from the whole dose curve; as a rule, active = well fitted inhibition curve with a large enough effect; inconclusive = small, poorly fitted or top-dose-only effect; inactive = no such curve, though single readings can be large or run the other way. Shown is part of a subset that was picked to be rich in actives.

Target: Phosphoglycerate kinase, glycosomal (Trypanosoma brucei brucei) (UniProt P07378)
Experiment: qHTS Assay to Find Inhibitors of Phosphoglycerate Kinase; note: nearly all actives have a fitted effect of over 60% in size
Conditions: PGK/GAPDH coupled, Kinase-Glo luminescence, 60 min; series mostly up to 57.5 µM; activity change, negative = inhibition: at the top concentration
Source text: Several species of the Trypanosomatidae family of parasitic protozoans cause a spectrum of diseases throughout the tropical and subtropical world. Sleeping sickness, caused by two subspecies of Trypanosoma brucei, is endemic to areas of sub-Saharan Africa, while Chagas disease, a manifestation of Trypanosoma cruzi infection, is prevalent throughout Central and South America. In addition, many species of Leishmania are responsible for a range of cutaneous and visceral diseases, causing ulcers, destructive lesions and kalaazar, a lethal infection of the viscera. Collectively, these organisms infect 30 million people worldwide (~500 million live in endemic areas), and account for ~130,000 deaths annually. Given their debilitating and prevalent nature, trypanosomatid parasites impose a heavy medical, economic and social burden on entire populations, primarily in the developing world. The problem is further exacerbated by the fact that existing treatments have progressed little in the past 50 years, and current drugs show high toxicity and poor efficacy. […] Blood-stream stages of T. brucei are entirely dependent on glycolysis as a source of ATP, and the tricarboxylic acid cycle and oxidative phosphorylation are both repressed. Glycolysis in axenically cultured T. cruzi, representing the intracellular pathogenic stage, is also essential for these parasites. […] Previous studies have shown that the glycolytic enzyme, phosphoglycerate kinase (PGK), is a viable target for drugs to kill these parasites. […] NIH Molecular Libraries Probe Production Network [MLPCN] NIH Chemical Genomics Center [NCGC] MLPCN Grant: R03 MH093212 PI Name: Malcolm Walkinshaw, University of Edinburgh
3ul of substrate/PGK buffer (columns 1,2,5-48) are dispensed into Greiner white solid bottom 1536-well assay plates; columns 3-4 receive only TEA buffer as 0x PGK controls. Compounds are then transferred via Kalypsys pin tool equipped with 1536-pin array (10nl slotted pins, V&P Scientific, San Diego, CA). Following addition of compound, 1ul of GAPDH (100nM final concentration, all columns) is added to initiate the reaction (this upstream coupling enzyme is necessary for in-well production of PGK substrate, 1,3-bisphosphoglycerate (1,3-BPG), which is unstable and not commercially available). The plates are then incubated at room temperature for 60 minutes. Kinase-Glo Plus reagent is added (2ul) and plates incubated for 10 minutes, before being transferred to a ViewLux high-throughput CCD imager (PerkinElmer) wherein single end-point measurements of luminescence are acquired using a clear filter. All reagents are diluted in an assay buffer consisting of 100mM TEA (pH 7.6), 5mM MgCl2 and 0.01% Tween-20.
% is set by controls: 0 for no effect and ±100 for the full control effect; potency is the fitted concentration of half-maximal effect.

Chain of Phosphoglycerate kinase, glycosomal (Trypanosoma brucei brucei) (P07378 whole entry, looked up): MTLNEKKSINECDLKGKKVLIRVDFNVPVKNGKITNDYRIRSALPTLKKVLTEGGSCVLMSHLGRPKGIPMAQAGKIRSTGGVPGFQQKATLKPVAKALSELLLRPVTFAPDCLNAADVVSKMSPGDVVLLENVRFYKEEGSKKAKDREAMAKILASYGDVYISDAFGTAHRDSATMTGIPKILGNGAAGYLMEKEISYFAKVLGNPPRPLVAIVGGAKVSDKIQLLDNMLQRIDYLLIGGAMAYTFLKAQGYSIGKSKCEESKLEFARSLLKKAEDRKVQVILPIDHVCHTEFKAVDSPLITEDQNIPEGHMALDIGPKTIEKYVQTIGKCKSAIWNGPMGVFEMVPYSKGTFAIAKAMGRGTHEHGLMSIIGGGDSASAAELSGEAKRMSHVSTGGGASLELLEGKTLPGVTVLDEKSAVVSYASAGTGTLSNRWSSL

Activity change, negative = inhibition, inactive:
Cc1nn(C(=O)c2c(F)cccc2F)c(C)c1S(=O)(=O)N1CCOCC1 -7.86%
CSc1ccc(NC(=O)Cn2nnnc2-c2ccccc2F)cc1 0.393%
COc1cccc(NC(=O)CN2C(=O)c3ccccc3Sc3ncccc32)c1 -0.909%
CCOc1ccccc1NC(=O)Cn1c(=O)n(Cc2ccco2)c(=O)c2sc3ccccc3c21 -8.83%
COc1cc(NS(=O)(=O)c2ccc3c(c2)OCC(C(=O)N2CCCC2)O3)cc(OC)c1 (stereo unspecified) -5.79%
O=C(CSc1nc2ccccc2nc1Cc1ccccc1)N1CCCCC1 -9.31%
O=C(CSc1ncc(CO)n1Cc1ccc(F)cc1)NCc1ccco1 -6.21%
CCc1nnc(SCC(=O)Nc2cc(OC)ccc2OC)nc1CC 0.423%
COc1ccc2c(Sc3ccc(C)cc3)c(C(=O)NC(C)c3ccccc3)[nH]c2c1 (stereo unspecified) -15.5%
NC1=NC(c2cc(F)cc(F)c2)n2c(nc3ccccc32)N1 (stereo unspecified) 1.97%
COc1ccccc1CNC(=O)NCc1noc2ccc(C)cc12 -1.14%
CCCCOc1ccc(NC(=O)c2cc3c(n(-c4ccc(Cl)cc4)c2=O)CCCC3=O)cc1 -0.531%
CCCCc1nn2c(=O)cc(COC(=O)c3ccc(NC(=O)c4ccccc4C)cc3)nc2s1 -1.81%
COc1ccc(-n2c(SCC(N)=O)nc3c(oc4ccccc43)c2=O)cc1 5.05%
O=C(c1cnn(-c2ccc(F)cc2)c1-n1cccc1)N1CCN(c2ccc(F)cc2)CC1 1.01%
O=C(c1ccc(Br)cc1)N(Cc1cccs1)c1ccc(F)cc1 3.55%
CCc1cnc2c(c1SCC(=O)N1CCC(C)CC1)c(=O)n(C)c(=O)n2C -7.57%
Cc1ccc(Cl)cc1NC(=O)CCS(=O)(=O)c1ccc(Br)s1 -2.54%
Cc1ccc(C(=O)N2c3ncnn3C3(CCCCC3)[C@@H]3CCCC[C@@H]32)cc1 -3.66%
CCC(=O)Nc1c(C(=O)N2CCN(c3ccc(F)cc3)CC2)oc2ccccc12 3.16%
O=C(CCC(=O)N1CC2CCCN2c2ccccc21)NCc1ccccc1Cl (stereo unspecified) -2.17%
C/C=C(\C)C(=O)N1CC2(CC(c3cccc(NC(=O)CCCCC)c3)=NO2)C[C@@H]1C(N)=O (stereo partly specified) -20.1%
CCCCOc1ccc(CNC(=O)c2ccc3c(c2)N(C)C(=O)C2CCCCN32)cc1 (stereo unspecified) -2.79%
COc1ccc(S(=O)(=O)NCCSc2nnnn2-c2ccccc2)cc1 -2.3%
COc1ccc(OC)c2sc(N3CCN(C(=O)C4COc5ccccc5O4)CC3)nc12 (stereo unspecified) 0.972%
CC(=O)c1ccc(NC(c2ccc(F)cc2)c2nnc(-c3ccccc3)o2)cc1 (stereo unspecified) -9.83%
Cc1ccc(CCNC(=O)c2nnc(Cc3cccc(F)c3)o2)cc1 -3.81%
CCN(CC)S(=O)(=O)c1nnc(NC(=O)COc2ccccc2Cl)s1 -3.74%
COc1ccc(OC)c(-c2nc(C(N)=O)c3c(n2)n(-c2ccc4c(c2)OCO4)c(=O)n3C)c1 -7.35%
CCc1cccc(NC(=O)CN(c2ccc(C)c(C)c2)S(=O)(=O)c2ccsc2C(=O)OC)c1 -7.47%
CCc1ccc(CNC(=O)c2cc3cc4ccc(OC)cc4nc3o2)cc1 -5.03%
Cc1oc2ccc(O)c(CN3CCC(C)CC3)c2c1C(=O)Nc1ccccc1 6.18%
O=C(Cn1c(-c2cccs2)cc2ccccc21)NCCc1ccc(Cl)cc1 -6.23%
Cc1ccc(Nc2ccc3cc(S(=O)(=O)N4CCCCC4)ccc3n2)cc1F -1.23%
O=C(NCc1ccccc1Cl)C1=Cc2cc(Br)ccc2OC1 -7.68%
COc1ccc(OC)c(NC(=O)C2CCN(S(=O)(=O)c3ccc(C)cc3)CC2)c1 -0.994%
COc1ccc(-c2cn3c(C)c(C(=O)Nc4cc(C)cc(C)c4)sc3n2)cc1 -0.686%
O=C(Nc1nnc(C2CC(=O)N(c3ccc(Cl)cc3)C2)s1)c1ccco1 (stereo unspecified) -4.59%
CSc1ccc(CCNC(=O)c2cc(C)nc3c2c(C)nn3-c2cccc(F)c2)cc1 -6.82%
COc1ccccc1NC(=O)c1oc2ccccc2c1NC(=O)C(C)C -7.07%
Cc1c(C)n(Cc2ccc(Cl)cc2)c2ccc(C(=O)NCCc3ccc(S(N)(=O)=O)cc3)cc12 -1.01%
COc1ccccc1CNC(=O)c1ccccc1NC(=O)c1nsc2ccccc12 -6.03%
COc1ccccc1C1C(C(=O)N2CCCCC2)=C(C)Nc2nc3ccccc3n21 (stereo unspecified) -1.37%
COc1ccc(Cc2nc3ccc(C(=O)NCc4ccc(OC)cc4OC)cc3o2)cc1 8.22%
CCC1CN(S(=O)(=O)c2cc(-c3cc(C)no3)ccc2C)c2cc(C)ccc2O1 (stereo unspecified) -0.193%
CCOc1ccc(OCC)c(NC(=O)CN(c2ccc(C)cc2)S(=O)(=O)c2c(C)n[nH]c2C)c1 -0.327%
COc1ccccc1CNC(=O)CCCn1c(=O)c2ccccc2n(CC(=O)Nc2ccc(C)cc2Cl)c1=O -9.25%
Cc1cccc(C(=O)NCCc2nc3ccccc3n2Cc2ccccc2Cl)c1 2.99%
COC(=O)c1ccccc1NC(=O)c1cc(-c2ccccc2O)no1 0.223%
O=C1CCCc2cc(S(=O)(=O)N3CCCC(C(=O)NCc4ccccc4)C3)ccc2N1 (stereo unspecified) 6.57%
Cc1ccccc1CNC(=O)c1ccc(NC(=O)N2CCCCc3ccccc32)cc1 9.36%
CCCS(=O)(=O)c1ncc(Cl)c(C(=O)Nc2scc(-c3ccccc3)c2C(=O)OCC)n1 -0.928%
O=C(NCCCO)C(=O)Nc1c2c(nn1-c1ccccc1)CSC2 13.6%
Cc1sc(C2C(C#N)=C(N)N(c3cccc(Cl)c3)C3=C2C(=O)CCC3)cc1CN1CCOCC1 (stereo unspecified) 1.36%
Cc1oc2ncnc(N3CCOCC3)c2c1C(=O)NCCc1ccccc1 -4.29%
COc1cccc(N2CCN(S(=O)(=O)c3cc(Br)cc4c3N(C(=O)C3CC3)CC4)CC2)c1 -3.4%
COc1cc(Nc2nc(-c3ccc(OC)c(OC)c3)nc3ccccc23)cc(OC)c1 -16%
CCCN1CN=C(NS(=O)(=O)c2ccc(NC(C)=O)cc2)NC1 -8.9%
CN(Cc1ccccc1)c1ncnc2onc(-c3ccc(F)cc3)c12 -9.68%
O=C(NCc1ccc2c(c1)CCN2C(=O)c1ccccc1)c1ccccc1 -1.54%
O=C(Cn1c(=O)n(Cc2cccs2)c(=O)c2cccnc21)Nc1ccc(F)cc1 9.96%
CCCCNc1ccc(-c2nc(-c3ccncc3)no2)cc1[N+](=O)[O-] -0.547%
Cc1ccccc1OCc1ccc(-c2nc(C#N)c(N3CCCCC3)o2)o1 -5.61%
CCOc1ccccc1CNCc1c(C(=O)O)c(C)n(Cc2ccc(C)cc2)c1C -6.39%
O=C(CC1C(=O)N(c2ccccc2)C(=O)N1CCc1cccs1)Nc1ccc(F)cc1 (stereo unspecified) -9.54%
Cc1ccc(NC(=O)CSc2nc3ccccc3c3nc(CCn4cncc4C)nn23)cc1F 4.26%
CCOc1cccc(NC(=O)CSc2ncc(-c3ccc(Cl)cc3)[nH]2)c1 3.11%
COc1cc(CNC(=O)c2cc3n(n2)CCCN(Cc2cccc(F)c2)C3=O)cc(OC)c1OC -5.91%
COc1ccc(-c2nc3nc(C)cc(C)n3c2Nc2c(C)cccc2C)cc1 -1.29%
CCCN(CCC)C(=O)C(Cc1ccccc1)NS(=O)(=O)c1ccc2c(c1)c(=O)n(C)c(=O)n2C (stereo unspecified) -0.144%
CCCC(=O)Nc1cc(C(=O)NCc2ccc(OC)cc2)ccc1S(=O)(=O)c1ccc(Cl)cc1 3.14%
CC1=C(C(=O)OCC(C)C)C(c2ccc(OCc3ccccc3)cc2)N2C(=O)CCSC2=N1 (stereo unspecified) 10.3%
O=C(/C=C/c1cn(CC(O)CN2CCc3ccccc32)c2ccccc12)c1ccc(Br)cc1 (stereo unspecified) -0.876%
O=C(Nc1ccc(C(=O)OCc2cc(=O)n3nc(C4CC4)sc3n2)cc1)c1ccc(F)cc1 -0.294%
Cc1ccc(N(CC(=O)NCC(C)c2ccccc2)S(=O)(=O)N(C)C)cc1 (stereo unspecified) -4.73%
CCc1nnc2c3ccccc3nc(N3CCN(c4ccc(C)cc4C)CC3)n12 -2.29%
O=C(C1CCCN(S(=O)(=O)c2cccc3nonc23)C1)N1CCN(c2ccccc2F)CC1 (stereo unspecified) 0.227%
COc1ccc(SCc2cc(=O)c3ccc(C)c(C)c3[nH]2)cc1 -6.17%
Cc1ccc(-c2nc(Cn3c(=O)cc(-c4ccccc4)c4c(C)nn(C)c43)c(C)o2)cc1 -5.33%
CC(C)c1ccc(NC(=O)CN(C)S(=O)(=O)c2ccc3c(c2)c(=O)n(C)c(=O)n3C)cc1 3.59%
Cc1ccc2nc(-c3ccc(O)cc3)c(Nc3ccc4c(c3)OCO4)n2c1 0.889%
CC(C)Oc1ccc(CNC(=O)C2CCN(c3nc4ccccc4n(C)c3=O)CC2)cc1 3.34%
COc1cccc(C(=O)Nc2ccc(-c3cc(C(F)(F)F)nn3-c3ccccc3)cc2)c1 6.52%
Cc1ccccc1C(=O)Nc1nnc(S(=O)(=O)N(C)c2ccc(Cl)cc2)s1 -7.58%
O=C(COc1ccc(Cl)cc1)N(Cc1ccco1)Cc1ccco1 -6.16%

outcome, inactive:
O=C(NCc1ccc(Cl)cc1)c1ccc2c(c1)nnn2C1CCCC1
CC(=O)N1CCCc2cc(S(=O)(=O)N3CCC(C(=O)NCc4ccc(F)cc4)CC3)ccc21
Cc1cc(Br)ccc1NC(=O)Cn1cnc2sc(C)c(S(=O)(=O)N3CCN(C)CC3)c2c1=O
CC(C)Cn1c(-c2ccc(S(=O)(=O)N3CCOCC3)cc2)csc1=Nc1cc(Cl)ccc1Cl
CCc1cccc(-n2nnc(-c3nsc(NC(=O)c4ccc(C)cc4)n3)c2C)c1
COc1cccc(NC(=O)c2ccc3nc(CCc4ccccc4)oc3c2)c1
Cc1ccc(-c2onc(C)c2C)cc1S(=O)(=O)Nc1ccccn1
COC(=O)c1ccccc1NC(=O)C(Cc1ccccc1)N1Cc2ccccc2C1=O (stereo unspecified)
O=C(CC(c1cccs1)N1Cc2ccccc2C1=O)Nc1ccc(F)c(F)c1 (stereo unspecified)
Cc1ccc(NC(=O)c2cn3c4c(ccc(Cl)c4c2=O)OC(C)C3)cc1C (stereo unspecified)
Cc1ccc(C2CCN(C(=O)c3cnn(-c4ccccc4Cl)c3C3CCN(C(=O)OC(C)(C)C)CC3)C2)cc1 (stereo unspecified)
COc1ccc(Cn2c(=O)c3oc4ccccc4c3n(CC(=O)Nc3ccc(F)cc3F)c2=O)cc1
COc1ccc(CNC(=O)COCc2cc(-c3cccs3)on2)cc1OC
CCn1c2ccccc2c2nnc(SCC(=O)O)nc21
COc1ccccc1-c1noc(CSc2nnc(-c3ccccc3)n2-c2ccc(C)c(C)c2)n1
O=C(COc1ccc(Cl)cc1)Nc1ccc(-c2nc3cc(Cl)ccc3o2)c(O)c1
COc1ccc2c(c1)C=C(C(=O)NCc1cc(Br)ccc1OC)CO2
Oc1ccccc1-c1nc2ccc(Cl)cn2c1Nc1ccc2c(c1)OCCO2

Potency, active:
Nc1ccc2nc3c(=O)[nH]c(=S)[nH]c3nc2c1 2.51 µM
Cc1c(CC(=O)N2CCN(C(=O)C3COc4ccccc4O3)CC2)c(=O)oc2c(O)c(O)ccc12 (stereo unspecified) 8.91 µM
C=C(C)C(=O)Nc1cccc(C2=NOC3(C2)C[C@H](C(N)=O)N(C(=O)C(c2ccccc2)c2ccccc2)C3)c1 (stereo partly specified) 7.94 µM
